Assay results taken from PubChem BioAssay AID2472 (National Center for Advancing Translational Sciences (NCATS), 2010).
Several values for one entry are separate records, joined by “and”; a condition that tells them apart may be missing. Equal entries are not always repeated. Hit rate of the full screen: of about 290,000 compounds, about 2,000 (0.69%) were called active. Cut-off read from the data, not from the text of the source: active = activity change below about -30%; inactive = the rest, inconclusive results apart. For the sample, actives were picked, then their nearest neighbours and some compounds at random. Some structures have more than one record in an assay (separate samples or runs), and their calls can disagree.

Test: qHTS Assay for Inhibitors of Fructose-1,6-bisphosphate Aldolase from Giardia Lamblia: Coupling assay counterscreen
Settings: coupling enzyme system counterscreen, AmpLite Red fluorescence; at 58.2 µM (top of the series)
Text: MLPCN Grant: MH085699-01 Assay Provider: Osnat Herzberg, University of Maryland NCGC Assay Overview: The objective of this project is to obtain compounds that inhibit Giardia lamblia growth. G. lamblia is a human pathogen which afflicts impoverished nations; it is the most common cause of outbreaks of diarrhea in the United States. During the course of our study of potential drug targets in Giardia, we have identified the Class II (Zn2+ functions in electrophilic catalysis) fructose-1,6-bisphosphate aldolase (FBPA) as an excellent candidate for drug targeting. FBPA is a key glycolytic pathway enzyme, essential for G. lamblia survival. The human FBPA belongs to the Class I aldolases, which have a different substrate binding site structure and a radically different catalytic mechanism (employing a lysine-Schiff base intermediate). Therefore, affinity-based or mechanism-based inhibitors of the Giardia FBPA are expected not to interfere with the catalytic function of the human FBPA. A glyceraldehyde-3-phosphate dehydrogenase/triose phosphate isomerase/NAD/arsenate coupled assay was adapted to the 1536-well HTP format for use in the primary screen. This was done by coupling it to a diaphorase/resazurin/resorufin reaction that can be monitored by fluorescence (excitation, 544 nm; emission, 590 nm). Compounds identified in this screen will be further evaluated by coupling the […]/triose phosphate isomerase/NADH assay to a phenazine methosulfate/tetranitroblue tetrazolium color reaction. False positives due to the dehydrogenases and diaphorase inhibition will be eliminated, and selectivity assay will triage inhibitors of mammalian triose phosphate isomerase and the Class I FBPA. G. lamblia FBPA inhibitors identified by the in vitro analyses will be examined for growth inhibition of Giardia trophozoites, and for cytotoxicity in human cells. This assay specifically addresses whether activity observed in the primary screen (AID 2451) is related to inhibition of the coupling assay used, as opposed to inhibition of aldolase. Actives in this assay are considered inconclusive for activity against aldolase.
NCGC Assay Protocol: Step,Parameter,Value,Description 1,Coupling enzyme reagent,2 uL,glyceraldehyde-3-phosphate 2,Compound,23 nL,3.68 nM-57.5 uM final concentration 3,Time,10 min,RT Incubation 4,Substrate/detection Reagent,2 uL,Substrate + enzyme coupling system + AmpLite Red kit 5,Time,20 min,RT Incubation 6,Detector,525 nm/598 nm (Fluorescence),ViewLux Fluorescence Read (Read 1) Notes: 1,Medium-binding black solid-bottom Kalypsys plates. FRD or Kalypsys dispenser. 2,Compound Library (10 mM ,1:5 dilution). Pin-transferred for a [final] range of 3.68 nM-57.5 uM. 3,RT incubation 4,FRD or Kalypsys dispenser, 2 uL of reaction mixture. Bottle kept at 4C and covered in foil to protect from light. 5,RT incubation 6,ViewLux Protocol 1194; Excitation filter wheel A (525/20 Pol; BODIPY TMR FP), Emission filter wheel B (598/25 S; BODIPY TMR FP S). Keywords: Fructose-bisphosphate aldolase, FBPA , Giardia lamblia , Giardia, HTS, Inhibitors
% is set by controls: 0 for no effect and ±100 for the full control effect.

| SMILES | activity change, negative = inhibition |
| --- | --- |
| CN(C)C[C@H]1CCCC[C@]1(O)c1cccc(O)c1 | 0.267% (inactive) |
| CCOC(=O)c1c(N)n(Cc2ccccc2)c2nc3ccccc3nc12 | -2.59% (inactive) |
| C[C@@H]1C[C@H]2CC[C@H](O2)[C@H](C)C(=O)O[C@@H](C)C[C@@H]2CC[C@@H](O2)[C@@H](C)C(=O)O[C@H](C)C[C@H]2CC[C@H](O2)[C@H](C)C(=O)O[C@@H](C)C[C@@H]2CC[C@@H](O2)[C@@H](C)C(=O)O1 | -0.707% (inactive) |
| CCOC(=O)C(O)(c1ccc(NC(=O)c2ccco2)c(OC)c1)C(F)(F)F (stereo not given) | -4.29% (inactive) |
| C[C@H]1C/C=C/[C@@H]2[C@@H]3O[C@]3(C)[C@@H](C)[C@H]3[C@H](Cc4ccccc4)NC(=O)[C@]32OC(=O)O/C=C/[C@](C)(O)C1=O | 1.28% (inactive) |
| CCCCCCCCCCCCN=C(N)N | -0.411% (inactive) |
| CC(=O)[O][Sn]([c]1ccccc1)([c]1ccccc1)[c]1ccccc1 | -1.83% (inactive) |
| NCCc1c[nH]c2ccc(O)cc12 | -9.84% (inactive) and -40.6% (active) |
| CO[C@H]1[C@@H](O)[C@@H](C)O[C@H](O[C@H]2[C@H](Oc3cccc4c(O)c5c(=O)oc6ccc(C)c7c(=O)oc(c34)c5c67)O[C@H](C)[C@H](O)[C@@H]2O)[C@@H]1O | -47.8% (active) |
| C[C@]12O[C@H](C[C@@]1(O)C(=O)O)n1c3ccccc3c3c4c(c5c6ccccc6n2c5c31)CNC4=O | 0.208% (inactive) |
| Cc1cccc2c(CCN)c[nH]c12 | -2.64% (inactive) |
| C/C(CCc1c[nH]c2ccccc12)=N\O | -2.5% (inactive) |
| COc1cc(Cn2c(N)c(C(=O)NCc3ccco3)c3nc4ccccc4nc32)cc(OC)c1OC | -52% (active) |
| N#Cc1cc(Br)c(O)c(Br)c1 | 2.57% (inactive) |
| Nc1ccc(-c2ccc(N)c(N)c2)cc1N | 3.84% (inactive) |
